For part of these data: Results with a measured potency or affinity are listed apart.
Tests used:
Design in all cases: scale not given: direction of the effect not stated beside the values
[1] = target: Protein translocase subunit SecA (Escherichia coli (strain K12)) (UniProt P10408); test: Assay to Identify E. coli SecA ATPase Inhibitors; format: functional; conditions: 30 µM
[2] = target: T1, Ubiquitin-activating enzyme e1, putative (Leishmania donovani (strain BPK282A1)) (UniProt E9BSI1); test: Leishmania donovani Ubiquitin Activating Enzyme (LdE1); format: functional; conditions: 30 µM
T1 sequence (whole entry): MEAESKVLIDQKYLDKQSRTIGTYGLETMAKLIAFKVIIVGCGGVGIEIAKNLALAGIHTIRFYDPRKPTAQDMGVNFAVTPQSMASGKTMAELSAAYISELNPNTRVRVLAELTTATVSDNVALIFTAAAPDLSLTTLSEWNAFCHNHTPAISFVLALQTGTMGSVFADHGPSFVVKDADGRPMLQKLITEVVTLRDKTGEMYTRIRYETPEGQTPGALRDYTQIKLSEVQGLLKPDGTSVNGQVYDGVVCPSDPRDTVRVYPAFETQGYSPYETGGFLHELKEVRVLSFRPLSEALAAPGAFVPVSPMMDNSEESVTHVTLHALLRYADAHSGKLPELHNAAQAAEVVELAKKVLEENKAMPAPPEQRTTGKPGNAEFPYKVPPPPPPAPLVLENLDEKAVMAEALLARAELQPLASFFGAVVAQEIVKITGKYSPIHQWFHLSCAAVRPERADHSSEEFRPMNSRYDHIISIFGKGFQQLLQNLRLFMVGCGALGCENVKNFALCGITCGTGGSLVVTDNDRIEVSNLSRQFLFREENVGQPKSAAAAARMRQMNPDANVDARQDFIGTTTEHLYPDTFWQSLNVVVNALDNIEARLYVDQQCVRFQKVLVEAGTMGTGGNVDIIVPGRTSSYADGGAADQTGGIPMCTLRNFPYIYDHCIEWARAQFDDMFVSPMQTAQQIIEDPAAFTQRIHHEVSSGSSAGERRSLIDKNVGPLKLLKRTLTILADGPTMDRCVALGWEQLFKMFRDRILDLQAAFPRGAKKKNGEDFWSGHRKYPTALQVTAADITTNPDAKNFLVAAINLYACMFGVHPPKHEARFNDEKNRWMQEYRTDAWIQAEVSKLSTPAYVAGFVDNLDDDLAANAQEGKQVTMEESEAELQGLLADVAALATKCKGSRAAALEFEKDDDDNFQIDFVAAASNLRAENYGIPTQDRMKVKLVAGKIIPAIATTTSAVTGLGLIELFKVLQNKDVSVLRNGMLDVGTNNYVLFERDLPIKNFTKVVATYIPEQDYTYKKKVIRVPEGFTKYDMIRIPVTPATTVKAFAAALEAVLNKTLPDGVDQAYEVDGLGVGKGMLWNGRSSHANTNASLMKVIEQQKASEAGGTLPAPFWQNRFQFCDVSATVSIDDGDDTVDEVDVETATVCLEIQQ

[3] = target: Sialic acid-binding Ig-like lectin 9 (Homo sapiens) (UniProt Q9Y336); test: Hs-Siglec9 ALPHAscreen SOP 20170721; conditions: 10 µM
[4] = test system: Trypanosoma cruzi; test: Trypanosoma cruzi phosphomannomutase and mannose-1-phosphate guanylyltransferase assay; format: functional; conditions: 10 µM
[5] = target: T2, Arginase-2, mitochondrial (Homo sapiens) (UniProt P78540); test: in vitro enzyme assay to detect the production of urea directly proportional to the activity of Arginase II; format: functional; conditions: 33.3 µM; further: in the data most compounds retested in dose-response had high values
T2 sequence (whole entry): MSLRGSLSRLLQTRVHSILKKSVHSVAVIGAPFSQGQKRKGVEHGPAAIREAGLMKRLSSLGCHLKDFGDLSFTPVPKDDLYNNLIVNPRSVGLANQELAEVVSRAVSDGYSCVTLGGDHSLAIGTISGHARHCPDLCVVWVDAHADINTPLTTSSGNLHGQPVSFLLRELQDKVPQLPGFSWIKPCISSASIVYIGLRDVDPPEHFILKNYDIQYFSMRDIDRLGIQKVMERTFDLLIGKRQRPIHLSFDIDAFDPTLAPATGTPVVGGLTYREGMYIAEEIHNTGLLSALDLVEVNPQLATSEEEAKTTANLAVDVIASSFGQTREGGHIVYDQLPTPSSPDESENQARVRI

[6] = target: T3, Proteasome subunit beta (Trypanosoma cruzi) (UniProt O96673); test: Trypanosoma cruzi proteasome chymotrypsin-like activity (TcProtChymo) assay.; further: in the data most compounds retested in dose-response had high values; format: functional; conditions: 9.37 µM
T3 sequence (whole entry): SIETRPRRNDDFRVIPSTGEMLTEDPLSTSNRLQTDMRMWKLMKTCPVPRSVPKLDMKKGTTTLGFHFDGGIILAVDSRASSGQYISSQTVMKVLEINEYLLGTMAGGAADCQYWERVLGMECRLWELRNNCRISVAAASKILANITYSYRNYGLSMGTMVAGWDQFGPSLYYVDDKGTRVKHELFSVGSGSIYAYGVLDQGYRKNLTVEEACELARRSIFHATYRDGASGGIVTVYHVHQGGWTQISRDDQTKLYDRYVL

[7] = species: Homo sapiens; test: To identify inhibition of the IFN signalling (Jak-Stat) pathway via expression of an eGFP reporter gene under the control of an IFN-stimulated response element (ISRE) containing MxA promoter.; format: functional; conditions: 30 µM
[8] = target: T4, Tyrosyl-tRNA synthetase, putative (Trypanosoma cruzi (strain CL Brener)) (UniProt Q4DSP6); test: Trypanosoma cruzi tyrosyl tRNA synthetase (TcYRS) _High Tyrosine SOP; format: functional; conditions: 30 µM; further: in the data most compounds retested in dose-response had high values
T4 sequence (whole entry): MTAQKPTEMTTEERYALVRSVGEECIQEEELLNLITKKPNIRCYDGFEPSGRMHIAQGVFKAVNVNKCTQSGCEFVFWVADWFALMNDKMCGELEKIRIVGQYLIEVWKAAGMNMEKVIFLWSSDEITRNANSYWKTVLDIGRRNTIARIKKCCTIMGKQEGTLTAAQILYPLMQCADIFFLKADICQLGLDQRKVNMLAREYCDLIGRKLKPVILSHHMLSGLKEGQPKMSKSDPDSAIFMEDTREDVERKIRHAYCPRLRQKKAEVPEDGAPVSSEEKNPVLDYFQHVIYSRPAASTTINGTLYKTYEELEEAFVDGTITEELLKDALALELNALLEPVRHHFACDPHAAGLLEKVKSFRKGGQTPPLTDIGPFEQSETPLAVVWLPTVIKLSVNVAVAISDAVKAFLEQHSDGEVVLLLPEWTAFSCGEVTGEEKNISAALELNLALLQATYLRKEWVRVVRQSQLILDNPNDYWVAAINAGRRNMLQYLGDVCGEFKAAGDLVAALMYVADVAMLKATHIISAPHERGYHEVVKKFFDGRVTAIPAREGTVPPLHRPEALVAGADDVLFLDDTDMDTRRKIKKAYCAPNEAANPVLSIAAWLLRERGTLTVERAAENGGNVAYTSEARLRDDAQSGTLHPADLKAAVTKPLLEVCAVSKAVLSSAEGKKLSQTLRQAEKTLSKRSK

[9] = target: T4, Tyrosyl-tRNA synthetase, putative (Trypanosoma cruzi (strain CL Brener)); test: Trypanosoma cruzi tyrosyl tRNA synthetase (TcYRS) SOP; format: functional; conditions: 30 µM
[10] = target: Chromo domain-containing protein 1 (Saccharomyces cerevisiae (strain ATCC 204508 / S288c) (Baker's yeast)) (UniProt P32657); test: ScCHD-1 Enzyme Inhibition Assay; format: functional; conditions: 30 µM; further: in the data most compounds retested in dose-response had high values
Sequence of Chromo domain-containing protein 1 (Saccharomyces cerevisiae (strain ATCC 204508 / S288c) (Baker's yeast)) (P32657 whole entry, the tested form may be a part): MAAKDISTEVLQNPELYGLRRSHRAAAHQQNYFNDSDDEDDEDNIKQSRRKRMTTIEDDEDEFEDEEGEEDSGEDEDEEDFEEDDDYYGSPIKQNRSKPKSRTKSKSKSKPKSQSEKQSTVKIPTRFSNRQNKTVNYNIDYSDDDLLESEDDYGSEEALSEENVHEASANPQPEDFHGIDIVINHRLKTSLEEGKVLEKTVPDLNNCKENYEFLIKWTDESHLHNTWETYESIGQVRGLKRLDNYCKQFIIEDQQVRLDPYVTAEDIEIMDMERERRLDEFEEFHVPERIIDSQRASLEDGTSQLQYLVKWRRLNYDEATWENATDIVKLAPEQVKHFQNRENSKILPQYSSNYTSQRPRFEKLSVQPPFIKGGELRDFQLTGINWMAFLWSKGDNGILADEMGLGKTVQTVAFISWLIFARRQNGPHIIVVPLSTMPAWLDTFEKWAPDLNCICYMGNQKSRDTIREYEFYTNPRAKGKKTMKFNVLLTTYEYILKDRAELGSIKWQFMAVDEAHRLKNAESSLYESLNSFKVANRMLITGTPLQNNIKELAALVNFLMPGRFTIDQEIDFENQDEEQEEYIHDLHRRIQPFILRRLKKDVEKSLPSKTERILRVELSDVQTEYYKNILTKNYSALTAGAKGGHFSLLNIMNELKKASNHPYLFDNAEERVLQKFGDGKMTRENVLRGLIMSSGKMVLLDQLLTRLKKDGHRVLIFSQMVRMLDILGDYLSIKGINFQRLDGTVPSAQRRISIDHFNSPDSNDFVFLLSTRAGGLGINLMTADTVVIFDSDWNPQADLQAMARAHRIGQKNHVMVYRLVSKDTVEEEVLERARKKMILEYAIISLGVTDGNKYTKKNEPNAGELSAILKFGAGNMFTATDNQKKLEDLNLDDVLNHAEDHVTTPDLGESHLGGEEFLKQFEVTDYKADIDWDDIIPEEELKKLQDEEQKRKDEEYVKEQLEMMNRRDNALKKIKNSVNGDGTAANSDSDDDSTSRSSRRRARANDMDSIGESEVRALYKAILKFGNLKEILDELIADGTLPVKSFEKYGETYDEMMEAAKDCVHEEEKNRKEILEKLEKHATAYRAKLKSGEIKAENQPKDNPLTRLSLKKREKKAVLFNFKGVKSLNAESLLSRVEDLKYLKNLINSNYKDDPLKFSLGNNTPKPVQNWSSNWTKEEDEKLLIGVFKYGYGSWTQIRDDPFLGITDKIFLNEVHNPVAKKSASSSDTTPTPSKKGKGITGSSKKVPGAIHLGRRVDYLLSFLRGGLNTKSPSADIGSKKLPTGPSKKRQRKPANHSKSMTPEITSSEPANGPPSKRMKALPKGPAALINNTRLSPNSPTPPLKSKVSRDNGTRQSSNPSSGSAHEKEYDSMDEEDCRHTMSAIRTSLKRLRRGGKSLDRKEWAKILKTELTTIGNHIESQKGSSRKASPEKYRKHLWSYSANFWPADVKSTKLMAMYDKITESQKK

Sequence of Protein translocase subunit SecA (Escherichia coli (strain K12)) (P10408 whole entry): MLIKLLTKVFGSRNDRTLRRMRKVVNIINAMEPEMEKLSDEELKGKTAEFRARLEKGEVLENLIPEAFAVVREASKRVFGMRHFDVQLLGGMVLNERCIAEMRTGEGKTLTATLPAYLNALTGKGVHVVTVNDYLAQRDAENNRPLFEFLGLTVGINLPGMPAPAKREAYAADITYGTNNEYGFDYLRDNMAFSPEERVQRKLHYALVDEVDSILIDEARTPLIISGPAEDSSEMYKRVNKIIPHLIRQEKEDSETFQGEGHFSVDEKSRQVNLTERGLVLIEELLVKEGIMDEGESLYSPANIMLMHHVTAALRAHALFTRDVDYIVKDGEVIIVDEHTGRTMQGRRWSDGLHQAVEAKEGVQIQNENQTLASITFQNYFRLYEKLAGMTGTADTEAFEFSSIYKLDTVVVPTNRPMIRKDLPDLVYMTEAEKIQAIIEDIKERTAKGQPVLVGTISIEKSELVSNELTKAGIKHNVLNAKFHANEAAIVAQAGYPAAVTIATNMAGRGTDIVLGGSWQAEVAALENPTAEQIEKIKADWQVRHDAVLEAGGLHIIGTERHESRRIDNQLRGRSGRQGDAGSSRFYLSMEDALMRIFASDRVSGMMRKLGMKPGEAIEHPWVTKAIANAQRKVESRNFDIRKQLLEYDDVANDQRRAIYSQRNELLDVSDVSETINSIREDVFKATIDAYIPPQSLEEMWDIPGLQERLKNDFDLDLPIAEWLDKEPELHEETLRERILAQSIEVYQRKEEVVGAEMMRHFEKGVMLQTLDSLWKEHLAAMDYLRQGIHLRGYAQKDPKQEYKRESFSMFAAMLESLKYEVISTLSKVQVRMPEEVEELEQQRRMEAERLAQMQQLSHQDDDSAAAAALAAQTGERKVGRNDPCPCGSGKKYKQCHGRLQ
Sequence of Sialic acid-binding Ig-like lectin 9 (Homo sapiens) (Q9Y336 whole entry): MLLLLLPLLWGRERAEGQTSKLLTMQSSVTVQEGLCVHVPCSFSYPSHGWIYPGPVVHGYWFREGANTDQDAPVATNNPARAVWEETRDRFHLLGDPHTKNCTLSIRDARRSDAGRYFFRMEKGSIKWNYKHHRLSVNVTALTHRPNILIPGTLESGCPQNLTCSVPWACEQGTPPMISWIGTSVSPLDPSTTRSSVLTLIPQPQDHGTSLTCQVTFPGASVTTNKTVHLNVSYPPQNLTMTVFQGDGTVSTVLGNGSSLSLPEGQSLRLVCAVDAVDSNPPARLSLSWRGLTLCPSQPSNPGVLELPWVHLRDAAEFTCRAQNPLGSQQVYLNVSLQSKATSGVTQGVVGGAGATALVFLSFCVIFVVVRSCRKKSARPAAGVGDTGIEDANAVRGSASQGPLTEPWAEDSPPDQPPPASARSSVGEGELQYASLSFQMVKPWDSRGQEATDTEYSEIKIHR

Cc1ccoc1-c1nnc(CN2CCn3c(nnc3C3CC3)C2)o1
Percent Effect [1]: -3.51% | Percent Effect [2]: 0% | Percent Effect [3]: -0.995% | Percent Effect [4]: 0.201% | Percent Effect [5]: 0.444% | Percent Effect [6]: -4.16% | Percent Effect [7]: 7.27% | Percent Effect [8]: -1.58% | Percent Effect [9]: -10.3% | Percent Effect [10]: -2.12%

Cc1cnn(CC2CCCN2C(=O)c2cc(Cl)ccc2F)c1 (stereo not given)
Percent Effect [1]: -1.32% | Percent Effect [2]: 2.6% | Percent Effect [3]: -6.93% | Percent Effect [4]: -0.933% | Percent Effect [5]: 5.12% | Percent Effect [6]: 4.91% | Percent Effect [7]: 10.8% | Percent Effect [8]: -1.96% | Percent Effect [9]: -2.35% | Percent Effect [10]: 2.99%

CN(C)C[C@@H]1C[C@@H]2CN(C(=O)c3ccoc3)CC[C@@H]2N1CC1CC1
Percent Effect [1]: -7.24% | Percent Effect [2]: 11.7% | Percent Effect [3]: 1.31% | Percent Effect [4]: -6.19% | Percent Effect [5]: 0.913% | Percent Effect [6]: 0.429% | Percent Effect [7]: 11.2% | Percent Effect [8]: -4.83% | Percent Effect [9]: -2.5% | Percent Effect [10]: -4.24%

CCc1ncnc2c1CCN(Cc1ccc(OC)cc1)CC2
Percent Effect [1]: -4.58% | Percent Effect [2]: -6.49% | Percent Effect [3]: -0.0854% | Percent Effect [4]: 2.82% | Percent Effect [5]: -2.02% | Percent Effect [6]: -3.79% | Percent Effect [7]: -6.35% | Percent Effect [8]: 1.58% | Percent Effect [9]: -12.8% | Percent Effect [10]: 0.0386%

CNC(=O)N1C[C@H]2C[C@H](C(=O)Nc3ccccc3)[C@@H](C1)O2
Percent Effect [1]: -6.94% | Percent Effect [2]: -35.1% | Percent Effect [3]: 1.87% | Percent Effect [4]: 0.0974% | Percent Effect [5]: -3.24% | Percent Effect [6]: 11.7% | Percent Effect [7]: 1.26% | Percent Effect [8]: 4.74% | Percent Effect [9]: 10.3% | Percent Effect [10]: 13.9%

O=C(Cc1n[nH]c2ccccc12)N1CCC(Nc2cccnn2)CC1
Percent Effect [1]: -6.35% | Percent Effect [2]: 10.4% | Percent Effect [3]: 4.16% | Percent Effect [4]: 3.36% | Percent Effect [5]: -7.58% | Percent Effect [6]: 13.2% | Percent Effect [7]: -4.05% | Percent Effect [8]: 5.88% | Percent Effect [9]: 11.8% | Percent Effect [10]: -9.11%

Cn1cnc2c1CCN(Cc1cccc(C(N)=O)c1)C2
Percent Effect [1]: -3.09% | Percent Effect [2]: 7.69% | Percent Effect [3]: 3.32% | Percent Effect [4]: 0.657% | Percent Effect [5]: 2.87% | Percent Effect [6]: -3.67% | Percent Effect [7]: 7.29% | Percent Effect [8]: -0.478% | Percent Effect [9]: 13.2% | Percent Effect [10]: 4.07%

Cc1noc(C(C)C)c1C(=O)NCCN1CCCCCC1=O
Percent Effect [1]: 0.794% | Percent Effect [2]: 20.8% | Percent Effect [3]: 3.57% | Percent Effect [4]: 1.68% | Percent Effect [5]: 1.02% | Percent Effect [6]: 14.9% | Percent Effect [7]: -6.97% | Percent Effect [8]: 6.86% | Percent Effect [9]: 16.5% | Percent Effect [10]: -7.87%

O=C(c1ccnnc1)N1C[C@@H](OCC2CCOCC2)[C@H]2OCCC[C@H]21
Percent Effect [1]: -4.07% | Percent Effect [2]: 1.3% | Percent Effect [3]: 6.81% | Percent Effect [4]: 5.55% | Percent Effect [5]: 14.6% | Percent Effect [6]: 0.618% | Percent Effect [7]: -6.79% | Percent Effect [8]: 0.526% | Percent Effect [9]: 7.69% | Percent Effect [10]: 96%

COc1cc(S(=O)(=O)N2CCc3ccc(F)cc32)cc(C(=O)O)c1OC
Percent Effect [1]: -7.45% | Percent Effect [2]: 10.7% | Percent Effect [3]: 12.6% | Percent Effect [4]: -1.21% | Percent Effect [5]: 0% | Percent Effect [6]: 6.02% | Percent Effect [7]: 4.5% | Percent Effect [8]: -3.68% | Percent Effect [9]: -5.13% | Percent Effect [10]: -15.2%

COc1ccc(CNCc2ccnc(N3CCCCC3)c2)cc1OC
Percent Effect [1]: -2.73% | Percent Effect [2]: -2.56% | Percent Effect [3]: 3.59% | Percent Effect [4]: 4.22% | Percent Effect [5]: 2.87% | Percent Effect [6]: -1.62% | Percent Effect [7]: 25.8% | Percent Effect [8]: 3.35% | Percent Effect [9]: 1.21% | Percent Effect [10]: -2.92%

Cc1ccc(C(=O)N2CCC3(CC2)CC(N2CCOCC2)C3)cc1
Percent Effect [1]: -2.43% | Percent Effect [2]: 9.09% | Percent Effect [3]: -5.57% | Percent Effect [4]: 1.31% | Percent Effect [5]: 0.457% | Percent Effect [6]: -3.18% | Percent Effect [7]: -1.46% | Percent Effect [8]: 3.87% | Percent Effect [9]: 2.5% | Percent Effect [10]: 0.386%

From ChEMBL document CHEMBL3988442, “University of Dundee, Small-Polar-MMV Screening Library” (2021)
